Test results published in PubChem BioAssay (Tox21).
Inconclusive results are not listed. Where a call stands in place of a potency, no number is given. The source made the active and inactive calls. The call rests on the fitted dose curve; in most records, active means well fitted inhibition curve with a large enough effect in the repeat runs; inconclusive means weak or mixed curves; inactive means no such curve, though single readings can be large or run the other way.

These compounds were tested against Cytochrome P450 2C19 (Homo sapiens) (UniProt P33261) (assay: Cytochrome P450 Family 2 Subfamily C Member 19 (CYP2C19) small molecule antagonists: luciferase reporter qHTS assay (AID 1671197; further: nearly all actives have a fitted effect of over 65% in size)). Conditions: P450-Glo CYP2C19 enzyme, luciferin luminescence, 1 h; series mostly up to 115 µM.
Procedure, shortened: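 Luminescent readout of CYP2C19 activity: luciferin product detected 20 min after adding detection reagent. Before that, compound and enzyme-substrate mix preincubated 10 min at room temperature; NADPH-regenerating system started a 1 h, 37C reaction. Ketoconazole as positive control.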
Potency means the concentration at half of the fitted maximal effect.

Cytochrome P450 2C19 (Homo sapiens), sequence (P33261 whole entry, looked up): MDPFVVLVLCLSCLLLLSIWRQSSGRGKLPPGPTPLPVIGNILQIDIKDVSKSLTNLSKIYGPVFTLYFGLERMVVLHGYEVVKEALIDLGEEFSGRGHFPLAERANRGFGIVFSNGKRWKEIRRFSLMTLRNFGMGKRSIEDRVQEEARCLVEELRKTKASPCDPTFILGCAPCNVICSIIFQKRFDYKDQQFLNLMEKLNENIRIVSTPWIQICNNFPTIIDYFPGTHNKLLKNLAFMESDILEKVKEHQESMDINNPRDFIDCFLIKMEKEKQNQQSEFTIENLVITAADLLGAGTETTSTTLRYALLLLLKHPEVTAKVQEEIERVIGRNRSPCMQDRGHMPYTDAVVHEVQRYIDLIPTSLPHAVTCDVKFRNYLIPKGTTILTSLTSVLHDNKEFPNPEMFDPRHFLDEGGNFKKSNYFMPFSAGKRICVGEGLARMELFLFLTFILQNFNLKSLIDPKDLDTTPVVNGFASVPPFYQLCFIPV

| SMILES | Potency |
| --- | --- |
| SC1CCCC1 | inactive |
| Cc1ncsc1CCO | inactive |
| Nc1cnn([C@@H]2O[C@H](CO)[C@@H](O)[C@H]2O)c(=O)n1 | inactive |
| CC(=O)c1ccc2c(c1)[C@H](NC(=O)c1ccc(F)cc1)[C@@H](O)C(C)(C)O2 | inactive |
| Nc1ccc(C(=O)Nc2ccccc2N)cc1 | inactive |
| Cl/C(=C\n1cncn1)c1ccc(Cl)cc1Cl | 1.38 µM (active) |
| CC(C(=O)O)c1ccc(C(=O)c2ccccc2)s1 (stereo unspecified) | 4.9 µM (active) |
| Cn1c(NCCN(CCO)CCCc2ccc([N+](=O)[O-])cc2)cc(=O)n(C)c1=O | inactive |
| CCCCCCc1ccc(N)cc1 | 3.56 µM (active) |
| COc1ccccc1OC(=O)Oc1ccccc1OC | 9.77 µM (active) |
| O=C(CC(=O)c1ccccc1)c1ccccc1 | 24.1 µM (active) |
| CC[C@H](C)[C@H](N)C(=O)O | inactive |
| NCc1ccccc1 | inactive |
| CCN1CCC[C@H]1CNC(=O)c1c(OC)ccc(Br)c1OC | inactive |
| N[C@H]1C(O)O[C@H](CO)[C@H](O)[C@@H]1O (stereo partly specified) | inactive |

The compounds below were run against Cytochrome P450 2C9 (Homo sapiens) (UniProt P11712) (assay: Cytochrome P450 Family 2 Subfamily C Member 9 (CYP2C9) small molecule antagonists: luciferase reporter qHTS assay (AID 1671198; further: nearly all actives have a fitted effect of over 50% in size)). Conditions: P450-Glo CYP2C9 enzyme assay, luciferin luminescence; series mostly up to 115 µM.
Procedure, shortened: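 P450-Glo proluciferin substrate with CYP2C9 enzyme; 10 min RT preincubation, then NADPH regeneration 1 h at 37C; luciferin detection reagent 20 min RT, luminescence in relative luminescence units.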

Cytochrome P450 2C9 (Homo sapiens), sequence (P11712 whole entry, looked up): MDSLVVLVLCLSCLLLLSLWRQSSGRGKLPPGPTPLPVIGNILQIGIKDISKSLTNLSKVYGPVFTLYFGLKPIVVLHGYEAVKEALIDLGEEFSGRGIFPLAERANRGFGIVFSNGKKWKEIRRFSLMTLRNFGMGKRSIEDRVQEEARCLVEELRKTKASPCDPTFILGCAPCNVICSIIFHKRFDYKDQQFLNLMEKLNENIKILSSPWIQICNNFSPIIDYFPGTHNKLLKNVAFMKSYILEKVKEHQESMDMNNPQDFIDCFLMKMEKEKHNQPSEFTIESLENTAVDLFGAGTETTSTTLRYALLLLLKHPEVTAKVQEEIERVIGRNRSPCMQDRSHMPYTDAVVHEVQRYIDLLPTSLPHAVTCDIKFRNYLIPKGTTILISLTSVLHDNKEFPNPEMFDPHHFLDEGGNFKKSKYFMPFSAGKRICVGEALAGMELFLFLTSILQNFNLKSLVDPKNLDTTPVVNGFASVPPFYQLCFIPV

| SMILES | Potency |
| --- | --- |
| NC1CCN(c2nc3c(cc2F)c(=O)c(C(=O)O)cn3-c2ccc(F)cc2F)C1 (stereo unspecified) | inactive |
| OCCC1CCCCN1 (stereo unspecified) | inactive |
| COc1cc(C(C)(C)C)c(O)c(C(C)(C)C)c1 | 22.4 µM (active) |
| COC(=O)C(C)=O | inactive |
| Cc1ccc(C(N)=O)cc1N | inactive |
| O=C1CCCCCO1 | inactive |
| Cn1c(=O)c2c(ncn2CC(O)CO)n(C)c1=O (stereo unspecified) | inactive |
| O=C(Cl)c1ccc([N+](=O)[O-])cc1 | inactive |
| CCCCc1cc2ccccc2c(OCCN(C)C)n1 | inactive |
| CCCCCC/C=C/C=O | 63.3 µM (active) |
| CCOC(=O)CC(C)C | inactive |
| CC(=O)CC(=O)c1ccccc1 | 35.8 µM (active) |
| C=Cc1c(C)c2cc3[nH]c(cc4nc(cc5nc(cc1[nH]2)C(C)=C5CCC(=O)O)C(CCC(=O)O)=C4C)c(C)c3C=C | inactive |
| CN1CCC(=C2c3ccccc3CCc3sccc32)CC1 | inactive |
| CCCCCOC(=O)COc1cc(N2C(=O)C3=C(CCCC3)C2=O)c(F)cc1Cl | 5.64 µM (active) |
| CC[C@H](C)[C@@H](C(=O)O)n1sc2ccccc2c1=O | inactive |
| NC(=S)N/N=C/c1cccnc1 | inactive |
| CC(=O)N(O)CCCCCNC(=O)CCC(=O)N(O)CCCCCNC(=O)CCC(=O)N(O)CCCCCN | inactive |
| O=C(NN1CCCC1)NS(=O)(=O)c1ccc(Cl)cc1 | inactive |

| SMILES | Potency |
| --- | --- |
| Cc1ccc(C)o1 | inactive |
| C=C(C)C(=O)OCCOc1ccccc1 | 35.6 µM (active) |
| CCCC(=O)OCC | 12.6 µM (active) |
| CC/C(=C\C(=N/O)C(N)=O)C(C)[N+](=O)[O-] (stereo unspecified) | inactive |
| SC1CCCC1 | inactive |
| Cc1ncsc1CCO | inactive |
| Nc1cnn([C@@H]2O[C@H](CO)[C@@H](O)[C@H]2O)c(=O)n1 | inactive |
| CC(=O)c1ccc2c(c1)[C@H](NC(=O)c1ccc(F)cc1)[C@@H](O)C(C)(C)O2 | 33.5 µM (active) |
| Nc1ccc(C(=O)Nc2ccccc2N)cc1 | inactive |
| Cl/C(=C\n1cncn1)c1ccc(Cl)cc1Cl | 15.5 µM (active) |
| CC(C(=O)O)c1ccc(C(=O)c2ccccc2)s1 (stereo unspecified) | 17.4 µM (active) |
| Cn1c(NCCN(CCO)CCCc2ccc([N+](=O)[O-])cc2)cc(=O)n(C)c1=O | inactive |
| CCCCCCc1ccc(N)cc1 | 17.8 µM (active) |
| COc1ccccc1OC(=O)Oc1ccccc1OC | inactive |
| O=C(CC(=O)c1ccccc1)c1ccccc1 | 38.2 µM (active) |
| CC[C@H](C)[C@H](N)C(=O)O | inactive |
| NCc1ccccc1 | inactive |
| CCN1CCC[C@H]1CNC(=O)c1c(OC)ccc(Br)c1OC | inactive |
| N[C@H]1C(O)O[C@H](CO)[C@H](O)[C@@H]1O (stereo partly specified) | inactive |

Each compound was assayed against Cytochrome P450 1A2 (Homo sapiens) (UniProt P05177) (assay: Cytochrome P450 Family 1 Subfamily A Member 2 (CYP1A2) small molecule antagonists: luciferase reporter qHTS assay (AID 1671199; further: nearly all actives have a fitted effect of over 50% in size)). Conditions: P450-Glo CYP1A2 enzyme, luciferin luminescence, 1 h; series mostly up to 115 µM.
Procedure, shortened: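 P450-Glo CYP1A2, 1536-well qHTS: enzyme/proluciferin substrate + cpd (DMSO), 10 min RT; NADPH regen, 1 h RT; detection reagent, 20 min; luminescence, RLU.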

Cytochrome P450 1A2 (Homo sapiens), sequence (P05177 whole entry, looked up): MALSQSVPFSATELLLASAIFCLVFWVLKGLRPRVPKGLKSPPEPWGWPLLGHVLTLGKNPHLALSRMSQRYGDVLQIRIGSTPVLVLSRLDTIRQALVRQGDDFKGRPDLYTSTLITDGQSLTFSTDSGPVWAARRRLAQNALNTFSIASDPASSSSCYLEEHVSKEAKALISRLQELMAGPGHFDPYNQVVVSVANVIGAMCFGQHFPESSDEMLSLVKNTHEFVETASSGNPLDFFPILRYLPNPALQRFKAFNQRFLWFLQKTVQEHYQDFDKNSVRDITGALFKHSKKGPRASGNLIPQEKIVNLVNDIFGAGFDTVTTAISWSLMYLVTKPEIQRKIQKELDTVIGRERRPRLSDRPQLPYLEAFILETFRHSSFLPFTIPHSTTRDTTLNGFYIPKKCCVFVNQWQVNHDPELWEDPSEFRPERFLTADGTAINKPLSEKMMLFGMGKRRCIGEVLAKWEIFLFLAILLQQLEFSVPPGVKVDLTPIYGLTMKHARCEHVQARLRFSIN

| SMILES | Potency |
| --- | --- |
| NC1CCN(c2nc3c(cc2F)c(=O)c(C(=O)O)cn3-c2ccc(F)cc2F)C1 (stereo unspecified) | inactive |
| OCCC1CCCCN1 (stereo unspecified) | inactive |
| COc1cc(C(C)(C)C)c(O)c(C(C)(C)C)c1 | 39.9 µM (active) |
| COC(=O)C(C)=O | 31.9 µM (active) |
| Cc1ccc(C(N)=O)cc1N | 35.6 µM (active) |
| O=C1CCCCCO1 | 35.9 µM (active) |
| Cn1c(=O)c2c(ncn2CC(O)CO)n(C)c1=O (stereo unspecified) | inactive |
| O=C(Cl)c1ccc([N+](=O)[O-])cc1 | 55.4 µM (active) |
| CCCCc1cc2ccccc2c(OCCN(C)C)n1 | 0.436 µM (active) |
| CCCCCC/C=C/C=O | inactive |
| CCOC(=O)CC(C)C | inactive |
| CC(=O)CC(=O)c1ccccc1 | 40.2 µM (active) |
| C=Cc1c(C)c2cc3[nH]c(cc4nc(cc5nc(cc1[nH]2)C(C)=C5CCC(=O)O)C(CCC(=O)O)=C4C)c(C)c3C=C | inactive |
| CN1CCC(=C2c3ccccc3CCc3sccc32)CC1 | inactive |
| CCCCCOC(=O)COc1cc(N2C(=O)C3=C(CCCC3)C2=O)c(F)cc1Cl | 31.7 µM (active) |
| CC[C@H](C)[C@@H](C(=O)O)n1sc2ccccc2c1=O | 25.2 µM (active) |
| NC(=S)N/N=C/c1cccnc1 | 17.4 µM (active) |
| CC(=O)N(O)CCCCCNC(=O)CCC(=O)N(O)CCCCCNC(=O)CCC(=O)N(O)CCCCCN | 24.5 µM (active) |
| O=C(NN1CCCC1)NS(=O)(=O)c1ccc(Cl)cc1 | inactive |

| SMILES | Potency |
| --- | --- |
| Cc1ccc(C)o1 | inactive |
| C=C(C)C(=O)OCCOc1ccccc1 | 25.2 µM (active) |
| CCCC(=O)OCC | inactive |
| CC/C(=C\C(=N/O)C(N)=O)C(C)[N+](=O)[O-] (stereo unspecified) | inactive |
| SC1CCCC1 | inactive |
| Cc1ncsc1CCO | inactive |
| Nc1cnn([C@@H]2O[C@H](CO)[C@@H](O)[C@H]2O)c(=O)n1 | inactive |
| CC(=O)c1ccc2c(c1)[C@H](NC(=O)c1ccc(F)cc1)[C@@H](O)C(C)(C)O2 | 33.5 µM (active) |
| Nc1ccc(C(=O)Nc2ccccc2N)cc1 | inactive |
| Cl/C(=C\n1cncn1)c1ccc(Cl)cc1Cl | 1.55 µM (active) |
| CC(C(=O)O)c1ccc(C(=O)c2ccccc2)s1 (stereo unspecified) | 9.11 µM (active) |
| Cn1c(NCCN(CCO)CCCc2ccc([N+](=O)[O-])cc2)cc(=O)n(C)c1=O | inactive |
| CCCCCCc1ccc(N)cc1 | 28.3 µM (active) |
| COc1ccccc1OC(=O)Oc1ccccc1OC | 4.56 µM (active) |
| O=C(CC(=O)c1ccccc1)c1ccccc1 | 3.82 µM (active) |
| CC[C@H](C)[C@H](N)C(=O)O | inactive |
| NCc1ccccc1 | 31.7 µM (active) |
| CCN1CCC[C@H]1CNC(=O)c1c(OC)ccc(Br)c1OC | inactive |
| N[C@H]1C(O)O[C@H](CO)[C@H](O)[C@@H]1O (stereo partly specified) | inactive |
